Measurements published in PubChem BioAssay (NCI).
The panel holds about 83,000 compounds, 20% with a hit somewhere; the sample as a whole holds those more often.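 Values shown are percent growth following 48 h exposure of cells in 96-well plates to a single concentration of compound; below 10 was considered active.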 The source made the active and inactive calls.

Test system: MALME-3M melanoma
Assay: NCI-60 one-dose screen, 48 h (100 = growth as untreated, 0 = no growth, -100 = all killed)
Details: 10 µM unless noted

Row | SMILES | growth
1 | Cc1ccc(Cl)cc1Nc1nc(C(F)(F)F)ccc1C(=O)N/N=C/c1cccnc1 | 15% (inactive)
2 | Fc1ccc(-c2nn(-c3ccccc3)cc2-c2nc3ccccc3o2)cc1 | 63.6% (inactive)
3 | CCOC(=O)C(=Cc1cccc(Br)c1)C(=O)OCC | 73.1% (inactive)
4 | COc1cccc(NC(=O)Cn2cc(CN3CCN(c4ccnc5cc(Cl)ccc45)CC3)nn2)c1 | 95.6% (inactive)
5 | CCOC(=O)c1cc2c(=O)oc3ccccc3c2oc1=O | 105% (inactive)
6 | O=C(Nc1cc(Cl)ccc1O)c1ccc(Nc2ccnc(C(F)(F)F)c2)cc1 | 60.5% (inactive)
7 | C=C(C)[C@@H]1CC[C@]2(C(=O)O)CC[C@]3(C)[C@H](CC[C@@H]4[C@@]5(C)C[C@@H](Cc6cn(CCO[C@@H]7O[C@H](COC(C)=O)[C@H](OC(C)=O)[C@H](OC(C)=O)[C@H]7OC(C)=O)nn6)[C@H](O)C(C)(C)[C@@H]5CC[C@]43C)[C@@H]12 | 77.7% (inactive)
8 | CC(C)CCC[C@@H](C)[C@H]1CC[C@H]2[C@@H]3CC=C4C[C@@H](C(C(=O)O)C(=O)O)CC[C@]4(C)[C@H]3CC[C@]12C | -43% (active)
9 | O=S(=O)(Nc1ccc(Cl)cc1)c1ccc(-c2cnc(C3CC3)o2)cc1 | 46.3% (inactive)
10 | C#CCOc1ccc2ncnc(Nc3ccc(NC(=O)CCl)cc3)c2c1 | -74.5% (active)
11 | CCOC(=O)C1=C(NC)OCC1=O | 113% (inactive)
12 | COC(=O)c1c2c(c(C)[n+]([O-])c1C)C(=O)C=C(NCc1ccc(Br)cc1)C2=O | -97.9% (active)
13 | CCN(CC)CCOc1ccc(-c2c(-c3ccccc3)c(=O)oc3ccccc23)cc1 | 87.2% (inactive)
14 | Nc1nc(=S)c2ncn(C3OC(COP(=O)(O)O)C(O)C3O)c2[nH]1 (stereo not given) | 39.7% (inactive)
15 | COc1ccc(/C=N/NC(=O)CCN2c3ccccc3Sc3ccccc32)cc1 | 71.7% (inactive)
16 | c1cnc2[nH]cc(-c3csc(-c4cn(CCCN5CCOCC5)c5ccccc45)n3)c2c1 | 61.1% (inactive)
17 | S=C1CCSC(=S)N1CCCN1C(=S)CCSC1=S | 74.2% (inactive)
18 | COc1ccc(C(=O)Nc2ncc(Cc3ccc(F)cc3)s2)cc1 | 60.2% (inactive)
19 | C=C1C(=O)O[C@H]2[C@H]1CC/C(COC(=O)NCc1cc[nH]c1)=C\CC[C@@]1(C)O[C@@H]21 | 84.2% (inactive)
20 | CN(C)CCCC1(c2ccc(F)cc2)OCc2cc(-c3cccc4[nH]ccc34)ccc21 (stereo not given) | -91.6% (active)

Row | SMILES | growth
21 | COC(C(=O)[C@@H](O)[C@@H](C)O)[C@@H]1Cc2cc3cc(O[C@H]4C[C@@H](O[C@H]5C[C@@H](O)[C@H](O)C(C)O5)[C@H](O)C(C)O4)c(C)c(O)c3c(O)c2C(=O)[C@H]1O[C@H]1C[C@@H](O[C@H]2C[C@@H](O[C@H]3C[C@@H](O)[C@H](OC)C(C)O3)[C@@H](O)C(C)O2)[C@H](O)C(C)O1 (stereo not given in full) | -30.7% (active)
22 | CCNc1cc(-c2cccc(OC(F)(F)F)c2)nc2ccc(N3CCCC3)cc12 | -32.2% (active)
23 | CCNc1nc(-c2ccc(Cl)c(OC)c2)c(-c2ccnc(NCCCNS(=O)(=O)c3ccc(Cl)cc3)n2)s1 | 7.63% (active)
24 | Cc1nc2c(=O)[nH]c(SCC(=O)Nc3cccc(F)c3)nc2[nH]c1=O | 105% (inactive)
25 | Cc1ccc(-c2nc3nc(-c4ccc(F)cc4)nc(N4CCNCC4)c3o2)cc1 | 107% (inactive)
26 | O=C(/C=C(/C=C/c1cccc2[nH]ccc12)OB(F)F)/C=C/c1cccc2[nH]ccc12 | -26.9% (active)
27 | Oc1c(Cl)cc(Cl)c2ccc(Cn3cc(-c4cc(C(F)(F)F)cc(C(F)(F)F)c4)nn3)nc12 | -13.2% (active)
28 | CC[C@@H](C(=O)[C@@H](C)[C@@H](O)[C@H](C)[C@@H]1O[C@@H]([C@@H](CC)C(=O)NCCc2ccc(F)cc2)CC[C@@H]1C)C1O[C@]2(C=CC(=O)[C@]3(CC[C@@](C)([C@H]4CC[C@](O)(CC)[C@H](C)O4)O3)O2)[C@H](C)C[C@@H]1C (stereo not given in full) | 36% (inactive)
29 | c1cc2[nH]ncc2cc1-c1nc2ccc3[nH]ncc3c2c2c1CCCC2 | 12.1% (inactive)
30 | C#CCOc1cccc(Nc2ncnc3c(NC(=O)C=C)cccc23)c1 | 31.3% (inactive)
31 | N#Cc1cnc(NCCc2ccncc2)nc1-n1cnc2ccccc21 | 69% (inactive)
32 | CCOC(=O)c1c(NC(=O)c2ccc(C(C)C)cc2)sc2c(CN(C)C)c(O)ccc12 | -45.5% (active)
33 | COc1ccc(N2CCC(=O)NC2=S)cc1 | 110% (inactive)
34 | Oc1c(Cl)cc(Cl)c2ccc(Cn3cc(-c4cc(F)cc(F)c4)nn3)nc12 | 37.2% (inactive)
35 | CO/N=C(/C)c1ccc(NC(=O)CSc2nnc(-c3ccncc3)n2-c2ccccc2)cc1 | 32.2% (inactive)
36 | O=C1c2cccnc2C(=O)c2c1c(C(=O)NCCn1ccnc1)c1ccccn21 | -68.8% (active)
37 | O=C1NC(=O)c2c1c1c3ccccc3ccc1c1[nH]c3ccc(Br)cc3c21 | -10.7% (active)
38 | Cc1ccc(-c2nc3nc(-c4ccccc4)nc(N4CCNCC4)c3o2)cc1 | -80.4% (active)
39 | CC(C)(C)n1cc(-c2ccnc(NCCNS(=O)(=O)c3cccc(F)c3)c2)c(-c2ccccc2)n1 | 107% (inactive)
40 | Cc1c(-n2nnc(-c3nc4ccccc4s3)c2N)c(=O)n(-c2ccccc2)n1C | 97.6% (inactive)
